In PMC12136788:
Residue numbers refer to the chain shown, from its start. In all, about 24,000 sequences were measured (“enrichment r”: median about 0.99, highest 2% from about 3.7 on). The sample holds the highest values, similar sequences and a random draw of the others, so the mix is not that of the screen.

T1: UNK ZnF1-3 (human, UniProt Q9C0B0 31-174)
T1 sequence: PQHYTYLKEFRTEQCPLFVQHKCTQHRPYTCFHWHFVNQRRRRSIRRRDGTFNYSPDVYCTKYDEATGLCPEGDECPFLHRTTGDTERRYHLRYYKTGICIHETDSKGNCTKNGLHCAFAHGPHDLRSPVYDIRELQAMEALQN

B1: chr12:73045124:73045125:+_ENSMUSG00000034574_ENSMUST00000085299|mus_mus|FALSE|FALSE (ssRNA)
RNA: GGGAGUUCUACAGUCCGACGAUCGCCUUGAGAGUUGUUCAUUAGUGCCUUUAUACAGCCAAUGAGGGAGGUGUGUAUCCGAGACUCAGAGGUCUCAUAGUCCAUGGUCUUCAGAAAGUUGAGAAUACAUGACAGGCCAUCCAACAACAGAGGAUUGAGCAUCA
B2: chr16:57473197:57473198:-_ENSG00000005194_ENST00000569370|hu_hu|motif|central (ssRNA)
RNA: GGGAGUUCUACAGUCCGACGAUCGAUCCGGGCGAUUUCAGCCAAAAUCUCAGCACUGUGCAGAGUGGUGCUUCCUGGGACGGAACCUGACAAAAUAAUGUCAAAGCUGGAUUCUUUGUGGGCAGAUUGCAACAGCUGCUUGAUCAACAGAGGAUUGAGCAUCA
B3: chrX:114877694:114877695:+_ENSG00000102024_ENST00000355899|hu_hu|FALSE|FALSE (ssRNA)
RNA: GGGAGUUCUACAGUCCGACGAUCGUUGAGUUUGGGGUUUCCACUGACAACAUCAGCAGGGGUAACAAACUGUCUGCAACCUAAUUUAUCUGCUUGUUGAAGCAUACUCUCAGCUCUCUUCAAAUCAUCUGUUUCAUUGAAACCCAACAGAGGAUUGAGCAUCA
B4: 31603315_31603435_826_3pUTR_ENSMUSG00000024261_ENSMUST00000025110|mouse|control|control (ssRNA)
RNA: GGGAGUUCUACAGUCCGACGAUCUUCCUGAGCACUCUGGUCUUCACUCUGUGCUUCUUCUCUGGUAAGAUUGUCAUUUUGAUGUACGGGUCAGAGGUCAUGGAUUGCUCGUCCAUGGCUGGUAAGCCCUGGGCUUCCUUGAUGCAACAGAGGAUUGAGCAUCA
B5: 171883182_171886102_1035_3pUTR_ENSMUSG00000026675_ENSMUST00000027989|mouse|control|control (ssRNA)
RNA: GGGAGUUCUACAGUCCGACGAUCUUCUGAACGGUGGUCCUGACACGCUUUUCCAGCUCCAGUAAGACCUCAUAGAAUUUUUCAGCAGUGUCUUCAUCUAUGUCCAUCUUUUGGCCCGUGACGUAAUUAGUCCCAAAUCCCGAGCAACAGAGGAUUGAGCAUCA
B6: 82050892_82051012_2182_ncRNA_ENSMUSG00000021134_ENSMUST00000153056|mouse|control|control (ssRNA)
RNA: GGGAGUUCUACAGUCCGACGAUCUUGUUUUGUUUUUUAAAAAAAGGCCCCCAGGGCAAGUUAUUUACAGUUUAAUUGCCACUGUCAACUGAUCUGGACCUGGACCGGGAUCGGGACCUCUGGCGAUCCACAGAUGCUGGAGAUCAACAGAGGAUUGAGCAUCA
B7: chr18:35731629:35731630:+_ENSMUSG00000037236_ENSMUST00000166793|mus_mus|motif|central (ssRNA)
RNA: GGGAGUUCUACAGUCCGACGAUCUUAUAGAUCAAAAAAAAAAAAAAAAGUUUUAAAAGAUGGCCAAAAAGAAAGCUCAAGCGGGAAAGCUAGGUUAACUUUGCUUCAAAAAUGGUAACGCCAAGAAAAAGGAUCAAUAAGGACCAACAGAGGAUUGAGCAUCA
B8: chr2:115689334:115689335:-_ENSMUSG00000027210_ENSMUST00000074285|mus_hu|FALSE|FALSE (ssRNA)
RNA: GGGAGUUCUACAGUCCGACGAUCCUCUUUGAAGAAGAGUCCCCCAAAAAUAAUAAUAAGAAUUGGCUUAUGAAGCACGAACUAUAAAGAUCUGUUUGAAACUAAAGGACACAUUUAUGGAGGAACAAAGGCCGGGCAUGAAAACAACAGAGGAUUGAGCAUCA
B9: chr14:54894545:54894546:-_ENSG00000100528_ENST00000216416|hu_hu|FALSE|FALSE (ssRNA)
RNA: GGGAGUUCUACAGUCCGACGAUCCAUUUGGUGGCUUUUUGCAUGCACUUAACUGGACCAAUUCUUCUGUGUGUUGUUCUAAGAGCUCACCAAAACAUAGAUCAUGCCAUAUAGGUAGUAAAAAAAUGCUAGAAGAUAAAAAGCCAACAGAGGAUUGAGCAUCA
B10: 151522442_151522562_447_CDS_ENSMUSG00000034021_ENSMUST00000016569|mouse|control|control (ssRNA)
RNA: GGGAGUUCUACAGUCCGACGAUCAUAAAUCCUGAAAAUAUCAGCAAGGCAGCAAGCCACCAGUAAACGAACAUCUUUAUCAGGAUGCUUGAGGAAGAAGUCAGAAGCAAGAUGUAAAGCUAGGUUUAGAUAAAGUUCCUUUUCCAACAGAGGAUUGAGCAUCA
B11: chr1:23636438:23636439:-_ENSG00000125944_ENST00000302271|hu_mus|FALSE|FALSE (ssRNA)
RNA: GGGAGUUCUACAGUCCGACGAUCUUUUGUAGGGCAGAUUUCAAAAAGGUGUGGUUAUAACAAUUUAAAAACACAGUUAACCUGCUUCUAGGAAUGCAAAACAUACAGUCAUAGGUUAUCUUCAAUACAAGGAAACUUAAGUCUCAACAGAGGAUUGAGCAUCA
B12: chr13:59234359:59234360:+_ENSMUSG00000055254_ENSMUST00000079828|mus_mus|FALSE|FALSE (ssRNA)
RNA: GGGAGUUCUACAGUCCGACGAUCUAUGUAAAAAAUUGUUUUUGCUUUAUGUUGGUGAUGAAUGGACCAAAAGUUGAUAGAUAGAUAGAUAAAUAAAUAAAUAAAUAAAUAAAUACACAAAUAAAUAACGCCGAAGGGAAAGAACAACAGAGGAUUGAGCAUCA
B13: chr18:35731629:35731630:+_ENSMUSG00000037236_ENSMUST00000166793|mus_mus|FALSE|FALSE (ssRNA)
RNA: B7 RNA with G82U, G83A
B14: chr16:94651144:94651145:+_ENSMUSG00000040785_ENSMUST00000117648|mus_hu|mus_mus_mus_hu_True|58_98 (ssRNA)
RNA: GGGAGUUCUACAGUCCGACGAUCAUUUUCUUGAAUCAAGUGACCGAUAACAUAGUCCACUGCUUCAUUUAGAAAAUUUUUGCUAGAAAAACAGGUUGUAUAGUCUUCUGUGCUCAAAACUUUCCAAGAAAGCAAUUCUUUGAGCAACAGAGGAUUGAGCAUCA

target: T1, UNK ZnF1-3; experiment: nsRBNS (natural sequence RNA bind-n-seq); RBNS binding buffer (assumed for nsRBNS): 25 mM Tris pH 7.5, 150 mM KCl, 3 mM MgCl2, 0.01% Triton X-100, 500 ug/ml BSA, 20 U/ml SUPERase-In, 4 C; UNK is unkempt and MSI1 is Musashi-1; names of the RNAs are library labels; protein concentration not given here; high values mean tight binding

Binder | binding signal
B1 | 0.851 enrichment R
B2 | 1.32 enrichment R
B3 | 0.755 enrichment R
B4 | 0.411 enrichment R
B5 | 0.753 enrichment R
B6 | 1.31 enrichment R
B7 | 8.04 enrichment R
B8 | 2.27 enrichment R
B9 | 1.24 enrichment R
B10 | 1.36 enrichment R
B11 | 1.23 enrichment R
B12 | 5.23 enrichment R
B13 | 7.98 enrichment R
B14 | 0.331 enrichment R
